Bioassay records as filed in PubChem BioAssay.
This excerpt belongs to a sample that is enriched for hits.
Methyltransferases – Primary Screen for Target Class Profiling of Small Molecule Inhibitors of Methyltransferases. AID 1745853, 2022. 25,000 tested, 3.9% active. calls only at 40 µM. purified enzyme, MTase-Glo SAH luminescence; active compounds read low; call rule not given here
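Each enzyme was reacted with SAM and its substrate, with compounds tested once at 40 uM; SAH formed was read by MTase-Glo luminescence.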
MTase-Glo ctr – inhibits MTase-Glo coupling enzymes without methyltransferase; shares compounds with Methyltransferases; MTase-Glo coupled enzymes, SAH conversion luminescence, no MTase; Potency, µM (titrated, usually from 57.3 µM), for the others: at the top dose activity change, negative = inhibition, usual class: inhibitors; 180 tested, 6% active; AID 1745851; active means well fitted inhibition curve with a large enough effect; further: potency means the concentration at half of the fitted maximal effect
The depositor's hits bear a star; [ ] = dose if it differs, or a comment. On the % scale 0 is the no-effect control and ±100 the full control effect.

COC1CCN(c2cc(-c3ccsc3)nc3c(C)noc23)CC1 was read as Methyltransferases active and MTase-Glo ctr -5%[85.7 µM].
For Cc1ccc(Nc2nc3c(S(=O)(=O)c4ccccc4)nnn3c3ccccc23)cc1 the results were Methyltransferases inactive.
`CC(CNC(=O)CCCc1nnc2n3nc(-c4ccccc4)nc3c3ccccc3n12)c1ccccc1` (stereo not drawn) gave Methyltransferases inactive.
`Cc1ccc(Cn2c(=O)c3ccccc3n3c(SCC(=O)Nc4cc(F)ccc4F)nnc23)cc1` gave Methyltransferases inactive.
`CCCCN1C(=O)c2c(NC(C)=O)c3cc(OC)ccc3n2CC1(C)C(=O)NC1CCCCC1` (stereo not drawn) gave Methyltransferases inactive.
Screening CC1(C(=O)NC2CCCC2)Cn2c(ccc2-c2ccco2)C(=O)N1CCCN1CCOCC1 (stereo not drawn) returned Methyltransferases inactive.
Screening CC1(C(=O)NCc2ccccc2)Cn2nc(-c3ccccc3)cc2C(=O)N1CCc1ccc(Cl)cc1 (stereo not drawn) returned Methyltransferases inactive.
For C=C1C(=O)OC2CC(C)C(CCC(C)=O)=CCC12 (stereo not drawn) the results were Methyltransferases inactive.
`Cc1cc(C(=O)N2CCc3ncnc(N4CCOCC4)c3CC2)n(C)n1` gave Methyltransferases inactive.
`COc1ccc(CNC(=O)c2cc3n(n2)CC(C)(C(=O)NCCC(C)C)N(C)C3=O)cc1` (stereo not drawn) gave Methyltransferases inactive.
For CSc1ccc(CCNC(=O)C(C)n2ccc3cc(S(=O)(=O)N4CCCC4)ccc32)cc1 (stereo not drawn) the results were Methyltransferases inactive.
CCC(C(=O)NCc1ccccc1)n1ccc2cc(S(=O)(=O)N3CCCCC3)ccc21 (stereo not drawn) was read as Methyltransferases inactive.
`O=C(Nc1ccc2ncnc(N3CCCCC3)c2c1)c1cc(F)ccc1F` gave Methyltransferases active and MTase-Glo ctr 5.4µM*.
For Cc1cc2c(cc1S(=O)(=O)N1CCN(c3ccccn3)CC1)n(C)c(=O)n2C the results were Methyltransferases inactive.
`CC1(C(=O)NC2CCCCC2)Cn2c(ccc2-c2ccccc2)C(=O)N1Cc1ccco1` (stereo not drawn) gave Methyltransferases inactive.
Screening CCC1Oc2ccc(NS(=O)(=O)c3ccc(Cl)cc3)cc2CN(Cc2ccc(F)cc2)C1=O (stereo not drawn) returned Methyltransferases active and MTase-Glo ctr -8%.
For COc1ccc(-c2[nH]ncc2CN2CC[C@H]3CC[C@@H](C2)N3)cc1 the results were Methyltransferases active and MTase-Glo ctr -2%.
Screening Cn1c(=O)c2ccc(C(=O)NC3CCCC3)cc2n2c(SCC(=O)c3ccc(F)cc3)nnc12 returned Methyltransferases inactive.
`CCOC(=O)Cc1c(-c2ccccc2)c2cc(Br)ccc2[nH]c1=O` gave Methyltransferases inactive.
`CCCC1=Nc2cc(C(=O)NCCCN3CCCCC3CC)ccc2Sc2ccc(C)cc21` (stereo not drawn) gave Methyltransferases active and MTase-Glo ctr -1%.
Screening CC(CNC(=O)CCc1nnc2ccc(NCCCN3CCCC3=O)nn12)c1ccccc1 (stereo not drawn) returned Methyltransferases inactive.
Screening O=C(Cn1nc2n(CCc3ccccc3)c(=O)c3ccccc3n2c1=O)NCc1ccccc1 returned Methyltransferases inactive.
For COc1ccc(S(=O)(=O)c2nnn3c2nc(Nc2ccccc2C)c2ccccc23)cc1 the results were Methyltransferases inactive.
`Fc1ccc(N2CCCCC2)c(NC(=S)c2ccncc2)c1` gave Methyltransferases active.
`COc1cc(F)ccc1-c1cc(-c2ccc(=O)[nH]c2)c2cncn2c1` gave Methyltransferases active and MTase-Glo ctr inconclusive.
Screening Cc1cccc(NC(=O)CSc2nnc3n(CC(C)C)c(=O)c4ccccc4n23)c1 returned Methyltransferases inactive.
CCCn1c(=O)c2ccc(C(=O)NC(C)C)cc2n2c(=O)n(Cc3ccccc3)nc12 was read as Methyltransferases inactive.
`CSc1cccc(N2C(=O)c3cc(C(C)(C)C)nn3CC2(C)C(=O)NCCC(C)C)c1` (stereo not drawn) gave Methyltransferases inactive.
COc1cccc2c1OCCCN(c1cc(C3CC(O)C3)nc(N)n1)C2 (stereo not drawn) was read as Methyltransferases active and MTase-Glo ctr -2%.
Screening Cc1cnc(-c2ccccc2)n1C1CCN(S(=O)(=O)c2ccc3c(c2)OCCO3)CC1 returned Methyltransferases inactive.
Screening COCCCNC(=O)C1(C)Cn2nc(-c3ccccc3)cc2C(=O)N1c1ccc2c(c1)OCO2 (stereo not drawn) returned Methyltransferases inactive.
For CCCCN1C(=O)c2cc(C(=O)Nc3c(C)cccc3C)nn2CC1(C)C(=O)NC1CCCC1 (stereo not drawn) the results were Methyltransferases inactive.
`CCc1csc(CNc2cc(C3CC(O)C3)nc(N)n2)n1` (stereo not drawn) gave Methyltransferases inactive.
For COCCN1CCCC(c2[nH]ccc2C(=O)NCCc2nc3ccccc3[nH]2)C1 (stereo not drawn) the results were Methyltransferases inactive.
`O=S(=O)(Nc1ccccc1Cl)c1ccc2[nH]c3c(c2c1)CCCC3` gave Methyltransferases inactive.
For COc1ccc2cc3n(c2c1)CC(C)(C(=O)NC1CCCC1)N(c1ccc(C)c(C)c1)C3=O (stereo not drawn) the results were Methyltransferases inactive.
Screening Cc1cccc(Cn2nc3n(C)c(=O)c4ccc(C(=O)NC5CCCC5)cc4n3c2=O)c1 returned Methyltransferases inactive.
Screening COc1c2c(c(C)c3c1C(=O)OC3)OC1(C)CC(O)C34OC(OC)(OC3(C)C)C(O)CC4(C)C1C2 (stereo not drawn) returned Methyltransferases inactive.
COc1cccc(OC)c1-c1ccc(C[C@H](NC(=O)c2c(Cl)cccc2Cl)C(=O)O)cc1 was read as Methyltransferases inactive.
For O=C(O)Cc1c(-c2ccccc2)c2cc(Cl)ccc2[nH]c1=O the results were Methyltransferases inactive.
CC(C)NC(=O)c1ccc2c(=O)nc3c(-c4cccc(F)c4)n[nH]n3c2c1 was read as Methyltransferases inactive.
Screening Cc1cc2c(cc3n2CC(C)(C(=O)NC2CCCCCCC2)N(Cc2ccccn2)C3=O)o1 (stereo not drawn) returned Methyltransferases inactive.
`COC(=O)c1cc2n(n1)CC(C)(C(=O)NC1CCCCC1)N(c1ccc(OC)cc1)C2=O` (stereo not drawn) gave Methyltransferases inactive.
Screening COc1ccc(CC(=O)Nc2ccc3ncnc(N4CCCC4)c3c2)c(Cl)c1 returned Methyltransferases active and MTase-Glo ctr inconclusive.
`Cc1ccc(NC(=O)Cn2nc3n(C(C)C)c(=O)c4ccc(C(=O)NCC(C)C)cc4n3c2=O)c(C)c1` gave Methyltransferases inactive.
For C=Cc1ccc(CSc2nnc3n(CCC(C)C)c(=O)c4ccccc4n23)cc1 the results were Methyltransferases inactive.
CC(C)Cn1c(=O)c2ccccc2n2c(SCc3ccccc3Cl)nnc12 was read as Methyltransferases inactive.
For CC(C)N1Cc2cc(C(=O)NC3CCN(Cc4ccccc4)CC3)sc2C1 the results were Methyltransferases inactive.
`CCNc1ncnc2sc3c(c12)CCN(C(=O)COC)C3` gave Methyltransferases inactive.
For CC1(C(=O)NC2CCCCCCC2)Cn2c(ccc2-c2ccco2)C(=O)N1CCCN1CCOCC1 (stereo not drawn) the results were Methyltransferases inactive.
